JMJD2A Tudor inh = blocks the human JMJD2A Tudor domain. Potency, µM (top dose mostly 114 µM), for inactives: top-dose activity change, negative = inhibition, hits mostly inhibitors. O75164. 390,000 tested, 4.4% active. AlphaScreen JMJD2A-Tudor / H3K4me3 peptide binding; also: potency is read from the fitted curve at half-maximal effect; % is scaled to controls: 0 for no effect and ±100 for the full control effect; nearly all actives have a fitted effect of over 50% in size
JMJD2E inh = JMJD2E (human) inhibition; 230,000 tested, 1.6% active; B2RXH2; AID 2147; JMJD2E catalytic domain, FDH-coupled NADH fluorescence (FDH is formaldehyde dehydrogenase); Potency, µM (titrated, usually from 57.1 µM), inactives show top-dose activity change, negative = inhibition, hits mostly inhibitors; active = well fitted inhibition curve with a large enough effect, not every such curve was filed as active; inconclusive = small, poorly fitted or top-dose-only effect, or another doubt; inactive = no such curve, though single readings can be large or run the other way;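 also: potency is read from the fitted curve at half-maximal effect; 0% = wells with enzyme and -100% = buffer wells without enzyme; nearly all actives have a fitted effect of over 50% in size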
PI5P4Ka inh = blocks human PI5P4K alpha kinase activity; AID 652105; 330,000 tested, 1.2% active; PI5P4Kalpha enzyme, ADP-Glo luminescence, 60 min; stronger effect = lower value; P48426; max response, %; active = max response of -50% or lower; inconclusive = between -30% and -50%; inactive = -30% or higher; also: value at the top dose of about 77 µM; % is scaled to controls: 0 for no effect and ±100 for the full control effect
Target sequence (P48426 whole entry, looked up): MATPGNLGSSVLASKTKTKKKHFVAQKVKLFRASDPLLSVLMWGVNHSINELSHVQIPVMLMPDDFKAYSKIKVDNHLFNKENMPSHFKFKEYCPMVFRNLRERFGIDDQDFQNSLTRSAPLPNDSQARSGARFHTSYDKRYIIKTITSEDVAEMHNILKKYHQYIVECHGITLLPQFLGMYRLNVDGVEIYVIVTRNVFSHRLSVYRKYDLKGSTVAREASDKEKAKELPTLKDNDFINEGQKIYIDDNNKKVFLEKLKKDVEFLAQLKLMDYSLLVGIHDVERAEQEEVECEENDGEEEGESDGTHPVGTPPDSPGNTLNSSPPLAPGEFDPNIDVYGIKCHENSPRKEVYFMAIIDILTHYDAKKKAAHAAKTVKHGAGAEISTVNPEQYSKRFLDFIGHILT
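Controls without substrate or without enzyme flank wells where PI5P4Kalpha converts substrate using 5 microM ATP (final). Incubation lasts 60 minutes at room temperature; ADP formed is read by ADP-Glo luminescence.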
BAZ2B inh = BAZ2B (human) inhibition; Q9UIF8; AlphaScreen BAZ2B-H3K14Ac peptide displacement; Potency, µM (series often up to 114 µM), for the others: at the highest dose activity change, negative = inhibition, most hits filed as inhibitors; 360,000 tested, 4.4% active; AID 504333; also: potency is read from the fitted curve at half-maximal effect; % is scaled to controls: 0 for no effect and ±100 for the full control effect; nearly all actives have a fitted effect of over 60% in size
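In this displacement format the biotinylated H3(5-23) peptide acetylated at Lys14 serves as ligand at 50 nM, with BAZ2B at 50 nM in PBS pH 7.4 containing 0.01% Tween-20. Donor and acceptor beads are 10 ug/mL final.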
L3MBTL1 inh = L3MBTL1 (human) inhibition. 230,000 tested, 0.66% active. Q9Y468. Potency, µM (titrated, usually from 57.1 µM), for inactives: at the top dose activity, negative = inhibition, usual class: inhibitors. AID 485360. AlphaScreen L3MBTL1–H3K9me1 peptide binding; also: potency is read from the fitted curve at half-maximal effect; % is scaled to controls: 0 for no effect and ±100 for the full control effect; nearly all actives have a fitted effect of over 60% in size
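First, the protein-peptide complex forms for 30 min at room temperature (L3MBTL1 50 nM, biotinylated H3K9me1 peptide 75 nM). Next, compounds are pin-transferred and incubated 30 min. Finally, AlphaScreen beads are added and read after 30 min.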
HP1b chromo inh = HP1-beta chromodomain-methylated histone interaction inhibition; P83916; AlphaScreen HP1-beta / biotin-H3K9me3 peptide binding; Potency, µM (series often up to 114 µM), without a hit: top-dose activity change, negative = inhibition, usual class: inhibitors; 390,000 tested, 0.56% active; also: potency is read from the fitted curve at half-maximal effect; nearly all actives have a fitted effect of over 70% in size
Target sequence (P83916 whole entry, looked up): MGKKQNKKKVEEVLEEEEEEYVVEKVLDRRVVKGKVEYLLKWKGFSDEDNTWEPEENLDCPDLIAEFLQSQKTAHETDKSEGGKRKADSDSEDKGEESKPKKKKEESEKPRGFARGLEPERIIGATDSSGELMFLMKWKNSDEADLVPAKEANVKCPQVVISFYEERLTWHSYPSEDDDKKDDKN
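AlphaScreen: HP1-beta (50 nM) preformed 30 min with biotin-H3(1-18)K9me3 peptide (50 nM) in PBS pH 7.4, 0.01% Tween-20. Compound added for 30 min at RT, then streptavidin donor/nickel chelate acceptor beads (10 ug/mL) for 30 min.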
Numbers without * were called inactive; ? = inconclusive; . = no result shown; [ ] = another dose, or the depositor's remark. Hits are enriched below; roughly 5.7% of the tested compounds scored in any of these assays. Unless noted, calls follow the shape of the dose curve; as a rule, active = well fitted inhibition curve with a large enough effect; inconclusive = small, poorly fitted or top-dose-only effect; inactive = no such curve, though single readings can be large or run the other way.

SMILES | JMJD2A Tudor inh | JMJD2E inh | PI5P4Ka inh | BAZ2B inh | L3MBTL1 inh | HP1b chromo inh
CCCCOC(=O)c1ccc(NC(=O)C2(c3cccs3)CCOCC2)cc1 | 5% | . | . | 18% | . | 55%
N#CC(C#N)=C(N)/C(C#N)=C/c1cc(O)c(O)c(O)c1 | 18µM* | . | -67* | 11µM* | ? | 18µM*
CCOC(=O)CSc1nc2c([nH]c3ccccc32)c(=O)n1-c1ccc(OC)cc1 | 20µM* | . | . | -4% | . | 6%
CCOC(=O)c1nn(-c2ccccc2C)c(=O)c(C#N)c1C | -5% | -12% | -7 | 6% | . | 21%
Cc1cc(C=O)c(C)n1-c1ccc(N2CCCCC2)c([N+](=O)[O-])c1 | 35µM* | -7% | -4 | 40µM* | 1% | ?
COc1cccc(/C=N/N2CCN(C3c4ccccc4-c4ccccc43)CC2)c1O | ? | -4% | 9 | -37% | -25% | 9%
COc1ccc(OCCCN(C)Cc2ccccc2)cc1 | 25µM* | . | -3 | ? | -4% | ?
O=C(/C=C/c1cccs1)NC(=S)Nc1ccc(C(=O)O)cc1 | -31% | -5% | -72* | -28% | 0% | 22%
O=C(NN=C1CCCC1)c1cc(O)cc(O)c1 | ? | . | -79* | 79µM* | . | ?
Nc1ccc(N(CCO)CCO)cc1 | 8.9µM* | 32% | -1 | 50µM* | 13µM* | ?
Cc1c(C#N)c(O)n(C)c(=O)c1N=Nc1ccc(S(N)(=O)=O)cc1 | -27% | -3% | -15 | -38% | . | 9%
CCN(c1ccc(NC(=O)COC(=O)c2cc3ccccc3oc2=O)cc1)C(C)C | 28µM* | ? | -3 | 32µM* | ? | ?
Cc1cc(N2C(=O)C(O)=C(C(=O)c3cc4ccccc4o3)C2c2ccc(Cl)cc2)no1 (configuration not stated) | ? | . | -72* | ? | . | -3%
COC(=O)CS(=O)(=O)c1cccc2cccnc12 | -24% | 2% | 3 | -6% | 11% | 5%
COc1ccc(N2CCN(c3ncnc4c3nnn4C)CC2)cc1 | -31% | . | . | -22% | . | 25%
C=CCNC(=O)c1ccc2c(=O)n(CCCN3CCCC3=O)c(=S)[nH]c2c1 | 50µM* | 2% | -17 | ? | . | 11%
O=C(O)c1cc(O)c2c(c1)[C@H]([C@H]1c3cc(C(=O)O)cc(O)c3C(=O)c3c(O[C@@H]4O[C@H](CO)[C@@H](O)[C@H](O)[C@H]4O)cccc31)c1cccc(OC3O[C@H](CO)[C@@H](O)[C@H](O)[C@H]3O)c1C2=O (some centres not stated) | 0.32µM* | . | -79* | 0.79µM* | 0.16µM* | ?
Cc1c2ccccc2c(CSC(=N)N)c2ccccc12 | . | 69% | . | . | . | .
C/C(=N/NC(=O)CN(c1ccccc1)S(=O)(=O)c1ccccc1)c1ccccc1O | ? | . | 3 | 13µM* | ? | 41%
Cc1ccc(CNC(=O)C(C)n2c(=O)cc(-c3ccccc3)c3c(C)nn(C)c32)cc1 (configuration not stated) | -15% | . | . | -14% | . | 24%
CC1Cc2ccccc2N1C(=O)CSc1ncc(-c2ccc(F)cc2)n1C (configuration not stated) | 56µM* | 2% | 2 | 28µM* | -26% | ?
COc1ccc(Cc2nnc(N/N=C(\C)c3ccccc3)[nH]c2=O)cc1OC | -35% | 0% | 5 | 35µM* | -26% | 31%
COc1cccc(C(=O)N2CCN(C3CCCCC3)CC2)c1 | 11µM* | . | 1 | ? | 4% | -24%
CCOc1ccc(-n2c(SCC(=O)NCC3CCCO3)nc3c([nH]c4ccccc43)c2=O)cc1 (configuration not stated) | -3% | . | . | 3% | . | 8%[57 µM]
CCOC(=O)c1c(C2COc3ccccc3O2)csc1NC(=O)c1ccco1 (configuration not stated) | 32µM* | ? | . | ? | -4%[11.4 µM] | 18µM*
SMILES | JMJD2A Tudor inh | JMJD2E inh | PI5P4Ka inh | BAZ2B inh | L3MBTL1 inh | HP1b chromo inh
CSc1cccc(NC(=O)C2CCN(c3ncnc4c3nc3n4CCCCC3)CC2)c1 | -25% | . | . | -7% | . | 13%
COc1ccccc1C1/C(=C(/O)c2ccc(C)cc2)C(=O)C(=O)N1CC(C)O (configuration not stated) | -36% | 5% | 2 | -7% | 3% | 13%
CC(C)Cn1c(-c2ccncc2)n[nH]c1=S | 20µM* | -8% | 6 | ? | 5%[11.4 µM] | 25%
O=C(NCCc1ccccc1)C1CCN(Cc2ccccc2F)CC1 | 2.5µM* | ? | 6 | 56µM* | -2% | 25µM*
CCC(C)(C)NC(=O)C(c1ccccc1Cl)N(C(=O)CCC(=O)Nc1cc(C)on1)C(C)(C)C (configuration not stated) | 56µM* | . | -5 | -8% | . | 0%
CN(C(=O)CSc1nnc(C2CC2)n1-c1ccccc1)C1CCS(=O)(=O)C1 (configuration not stated) | -3% | . | 7 | 2% | -1% | 38%
CCc1ccc(NC(=O)CN2C(=O)c3ccccc3Sc3ccc(C(=O)N4CCCC4)cc32)cc1 | -12% | . | . | -15% | . | 3%
CCOC(=O)C1CCN(C(=O)Nc2ccc3nc(-c4ccco4)c(-c4ccco4)nc3c2)CC1 | 79µM* | ? | -70* | 11µM* | 3.5µM* | 40µM*
Cc1ccc(CNC(=O)C2CCN(S(=O)(=O)c3ccc4c(c3)oc(=O)n4C)CC2)cc1 | -8% | . | . | -2% | . | 38%
CCN(CC)c1ccc(/C=C/c2ccc3ccc(OC)cc3[n+]2CC)cc1 | 13µM* | . | -15 | 40µM* | . | ?
O=c1c2nncn2ccn1-c1ccc(F)c(F)c1 | -10% | . | . | -11% | . | 33%
Cc1cc(C)cc(-n2c(C)cc(/C=N/NC(=O)c3ccncc3)c2C)c1 | ? | ? | 0 | -36% | -15% | 10%
COc1ccc(C)cc1NC(=O)Cn1c(=O)ccc2cc(S(=O)(=O)N3CCC(C)CC3)ccc21 | -32% | . | . | 0% | . | 10%[57 µM]
O=c1c2c([N+](=O)[O-])cc([N+](=O)[O-])cc2sn1-c1ccc(Br)cc1 | 18µM* | 3.5µM* | -85* | 5µM* | -18% | 7.9µM*
CN1C(=O)/C(=C2\SC(=S)N(CC3CCCO3)C2=O)c2ccccc21 (configuration not stated) | . | 6% | . | -33% | -5% | .
CCc1nnc(NC(=O)CCC(=O)N2CCN(Cc3ccc(F)cc3)CC2)s1 | -3% | . | 0 | -7%[57.1 µM] | . | 49%
Cc1sc(N)nc1-c1cccc([N+](=O)[O-])c1 | -35% | . | . | . | . | -17%
Cc1ccc(S(=O)(=O)N2CCC(c3nnc(-c4cccc(C)c4)o3)CC2)cc1 | -17% | . | . | -16% | . | 1%
O=S(=O)(c1ccccc1F)N1CCN(Cc2cc3c(cc2O)OCO3)CC1 | ? | . | -8 | ? | -11% | 39%
S=c1[nH]nc(-c2ccco2)n1/N=C/C=C/c1ccco1 | 3.5µM* | -13% | -69* | ? | -1% | ?

Screening results from PubChem BioAssay.
